What all share (format): functional
Assay [1] concerns Plasmodium falciparum. Kind of assay: GSK_TCMDC: Inhibition of Plasmodium falciparum 3D7 in whole red blood cells, using parasite LDH activity as an index of growth. Test compounds present at 2uM.
For assay [2], the system named is Plasmodium falciparum. Kind of assay: GSK_TCMDC: Inhibition of Plasmodium falciparum Dd2 in whole red blood cells, using parasite LDH activity as an index of growth. Test compounds present at 2uM.
In the next assay the test system is HepG2. Kind of assay: GSK_TCMDC: Percent inhibition of human HepG2 cell line. Test compounds present at 10uM.

Regarding `CC(=Nc1ccc(Cl)c(Cl)c1)N(C)C.Cl`, the Inhibition in the assay with Plasmodium falciparum [1] is recorded as 98%; with Plasmodium falciparum [2], 0%; in the assay with HepG2 it was 0%.
Take `Nc1nc(N)c2c(ccc3c2ccn3Cc2ccc(OCc3ccccc3)cc2)n1`: the Inhibition in the assay on Plasmodium falciparum [1] turned out to be 98%; with Plasmodium falciparum [2] it was 1%; in the assay on HepG2 it was 5%.
For `O=C(Nc1ccccc1)Nc1cccc(-c2ccc(-c3nc4cc(C(F)(F)F)ccc4[nH]3)cc2)c1` the same measures were 100%, 37% and 48%.
For `Cc1ccc(F)c(NC(=O)c2c(-c3c(F)cccc3Cl)noc2C)c1`, the Inhibition turned out to be 90% with Plasmodium falciparum [1], 18% in the assay with Plasmodium falciparum [2] and 13% in the assay with HepG2.
Take `Cc1ncsc1CCN1C(=O)CC2(C1=O)C(=O)N(Cc1ccccc1)c1ccc(Cl)cc12` (configuration not stated): the values for the Inhibition in the assay on Plasmodium falciparum [1], with Plasmodium falciparum [2] and in the assay with HepG2 were 86%, 46% and 0%, respectively.
For `O=C(O)c1ccc2c(c1)N(C(=O)CNCc1ccc(F)cc1)CC(=O)N2CCCc1ccccc1` the same measures were 95%, 0% and 1%.
On to `O=C(O)C(F)(F)F.Oc1ccc(CCNc2nc(NCc3cccc(OCc4cccc(F)c4)c3)nc(N3CCNCC3)n2)cc1`, for which the values for the Inhibition with Plasmodium falciparum [1], in the assay with Plasmodium falciparum [2] and with HepG2 were 86%, 0% and 27%, respectively.
Consider `COc1ccccc1Nc1nc(NC2CCN(C)CC2)cc(-c2cccc(C(F)(F)F)c2)n1.O=C(O)C(F)(F)F`, for which the Inhibition in the assay with Plasmodium falciparum [1] is recorded as 95%; with Plasmodium falciparum [2] it was 71%; with HepG2, 100%.
As to `CO/C(=C\C=C\c1cc2cc(Cl)c(Cl)cc2[nH]1)C(=O)NCCCN1CCN(c2cccc(OCC(=O)Nc3cccc(C(=O)c4ccccc4)c3)c2)CC1`, the Inhibition in the assay on Plasmodium falciparum [1] is 94%; with Plasmodium falciparum [2] it was 88%; with HepG2, 48%.
`COC(=O)c1ccc(Nc2nccc(Nc3ccc(Oc4ccccc4)cc3)n2)cc1.Cl`: the Inhibition in the assay with Plasmodium falciparum [1] is recorded as 93%; in the assay with Plasmodium falciparum [2], 15%; with HepG2, 0%.
The like results for `CCOC(=O)C1=C(C)NC2=C(C(=O)CC(C)(C)C2)C1c1ccc(Br)cc1` (configuration not stated) were, in that order, 90%, 66% and 0%.
With `CCNc1cc(C(=O)N[C@@H](Cc2ccccc2)[C@H](O)CNCCc2cc(OC)cc(OC)c2)cc(N2CCCCS2(=O)=O)c1.Cl`, the Inhibition worked out at 89% with Plasmodium falciparum [1], 28% with Plasmodium falciparum [2] and 3% with HepG2.
The like results for `CCCCCC(C)N/C(=N/c1ccccc1Br)Nc1ccc(C#N)cc1O` (configuration not stated) were, in that order, 98%, 95% and 2%.
As to `Cl.O=C(Nc1ccccc1Br)N[C@@H]1CCN(c2ccnc3ccccc23)C1`, the Inhibition with Plasmodium falciparum [1] is 91%; in the assay with Plasmodium falciparum [2], 90%; with HepG2, 25%.
The like results for `OC1(c2ccccc2)c2cc(Cl)ccc2OC1c1nc2c(Cl)ccc(Cl)c2o1` (configuration not stated) were, in that order, 98%, 89% and 7%.
Regarding `CCCCCC(C)C(C)c1cc(O)c2c(c1)OC(C)(C)CC2(O)c1ccnn1C` (configuration not stated), the Inhibition with Plasmodium falciparum [1] stood at 98%; in the assay on Plasmodium falciparum [2] it was 95%; with HepG2, 20%.
For `Cn1c(N)c(C(=O)CSc2ncc(-c3ccc(F)cc3)n2Cc2ccccc2)c(=O)n(C)c1=O` the same measures were 88%, 66% and 11%.
`COc1ccc(C(=O)NC2CCN(c3ccnc4cc(Cl)ccc34)C2)cc1.O=C(O)C(F)(F)F` (configuration not stated): the Inhibition with Plasmodium falciparum [1] was found to be 100%; in the assay on Plasmodium falciparum [2], 100%; in the assay with HepG2 it was 31%.
In the case of `O=C(Nc1ccccc1Cc1ccccc1)c1ccccc1C(F)(F)F`, the Inhibition with Plasmodium falciparum [1] amounted to 99%; in the assay with Plasmodium falciparum [2], 85%; in the assay on HepG2 it was 0%.
Regarding `Cc1ccc2nc3sc(C(=O)NCCCN4CCC(N5CCCCC5)CC4)cc3cc2c1`, the Inhibition is 100% in the assay on Plasmodium falciparum [1], 71% in the assay with Plasmodium falciparum [2] and 11% with HepG2.
Regarding `CS(=O)(=O)CCNC(=O)c1ccc(-c2cc3c(Nc4ccc5c(cnn5Cc5ccccc5)c4)ncnc3cn2)o1.Cl`, the Inhibition is 97% with Plasmodium falciparum [1], 46% in the assay with Plasmodium falciparum [2] and 6% with HepG2.
On to `CCCc1cc2c3c(N)nc(N)nc3ccc2n1C(CC)CC`, for which the values for the Inhibition with Plasmodium falciparum [1], with Plasmodium falciparum [2] and with HepG2 were 100%, 73% and 70%, respectively.
The like results for `CCCCNCc1ccc(OCc2cccc(COc3ccc(CNCCCC)cc3)c2)cc1.Cl` were, in that order, 100%, 35% and 98%.
For `Cl.c1ccc2c(C3CCN(CCCCOc4ccc5c(c4)CCN(CC4CC4)CC5)CC3)c[nH]c2c1` the same measures were 99%, 97% and 74%.
As to `CC(=O)c1c(C)[nH]c(C(=O)Nc2ccc(-c3nc4ccc(C)cc4s3)cc2)c1C`, the Inhibition in the assay on Plasmodium falciparum [1] is 92%; in the assay on Plasmodium falciparum [2], 40%; with HepG2, 11%.
In the case of `N#Cc1ccc(-c2nc(CO)c(C(=O)NCCCCN3CCC(c4ccc5c(c4OCC(N)=O)CCCC5)CC3)s2)cc1`, the results for the Inhibition in the assay on Plasmodium falciparum [1], in the assay on Plasmodium falciparum [2] and in the assay with HepG2 were 92%, 0% and 9%, respectively.
For `CC(=O)Nc1ccc(C(=O)Nc2ccc(-c3csc(-c4nc5ccccc5[nH]4)c3)cc2)cn1` the same measures were 93%, 0% and 11%.
With `CCCc1nc2c(N3CC(NC(=O)/C=C/c4ccccc4)C3)cccc2n1C1CC1`, the values for the Inhibition in the assay with Plasmodium falciparum [1], with Plasmodium falciparum [2] and with HepG2 were 83%, 68% and 1%, respectively.
On to `CC(CCc1ccccc1)NCC(O)c1ccc2c(c1)S(=O)(=O)c1ccccc1N2` (configuration not stated), for which the Inhibition with Plasmodium falciparum [1] came out at 95%; in the assay on Plasmodium falciparum [2] it was 4%; in the assay on HepG2, 17%.

For the origin of these results see ChEMBL document CHEMBL1157539, “Thousands of chemical starting points for antimalarial lead identification” (Nature, 2010).
